High-throughput results deposited in PubChem by NMMLSC.
Rows were chosen to be rich in hits. Some 1.3% of all compounds tested hit in one or more screens of this group.
RPL19A-GFP yeast = RPL19A-GFP expression modulators in yeast, primary screen, cell-based, S. cerevisiae, multiplex flow cytometry, MLPCN; AID 2025, 2009; actives 0.3% (n = 330,000); percent response vs DMSO, % at 10 µM; S. cerevisiae RPL19A-GFP strain, 3 h; stronger effect = lower value;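 active = percent response vs DMSO below 50%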;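 note: median channel GFP fluorescence of the barcoded RPL19A-GFP strain; ratio of sample median GFP to plate DMSO average so 100% = DMSO; lower means less RPL19A-GFP as with rapamycin TOR inhibition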
CIT2 TOR yeast = modulators of CIT2-GFP expression in yeast, primary screen, S. cerevisiae, GFP fusion, multiplex flow cytometry, MLPCN library; S. cerevisiae CIT2-GFP strain, 3 h; 100 means same as DMSO wells; GFP response vs DMSO, % at 10 µM; actives 0.065% (n = 320,000);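 active = GFP response relative to DMSO above a set limit, near the screen mean plus 3 SD, cut at about 150% in these data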;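 note: ratio of well median GFP fluorescence to mean of DMSO wells on the plate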
MEP2 TOR yeast = modulators of MEP2-GFP levels in yeast, primary screen, S. cerevisiae, multiplex flow cytometry, MLPCN library; actives 0.51% (n = 330,000); S. cerevisiae MEP2-GFP strain, 3 h; 100% = DMSO control level; GFP response vs DMSO, % at 10 µM; AID 2016, 2009;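 active = GFP response versus DMSO above a set limit, roughly screen mean plus 3 SD, cut at about 180% in these data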;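 note: median GFP fluorescence of the barcode-gated MEP2-GFP cells per well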
Efflux pump mplx = inhibitors of Candida efflux pumps in yeast, primary screen, S. cerevisiae, Nile Red, multiplex. S. cerevisiae Candida pump triplex. inhibition, % at 10 µM. actives 0.44% (n = 330,000);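 active = plate passing quality check with inhibition over a set limit, or well fluorescence over plate mean plus 4 SD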;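 note: Nile Red retained in pooled yeast measured as flow cytometry median fluorescence; 0% = buffer negative control and 100% = Enniatin B positive control; higher means more Nile Red kept so more efflux inhibition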
AGP1-GFP MLPCN = modulators of AGP1-GFP expression in yeast TOR pathway, primary screen, cell-based, multiplex flow cytometry, S. cerevisiae, MLPCN library. GFP response vs DMSO, % at 10 µM. 3 h; GFP as percent of DMSO wells. actives 0.02% (n = 320,000). AID 2066, 2009;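 active = GFP response relative to DMSO above a set limit, near screen average plus 3 SD, cut at about 150% in these data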;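 note: median GFP channel fluorescence of the gated AGP1 strain per well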
LAP4 TOR yeast = modulators of LAP4-GFP expression in yeast, primary screen, S. cerevisiae, multiplex flow cytometry, MLPCN library | GFP response vs DMSO, % at 10 µM | 3 h; median GFP as percent of DMSO wells | actives 0.34% (n = 320,000) | AID 2023, 2009;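 active = GFP response vs DMSO above a set limit, about the screen mean plus 3 SD, cut at about 150% in these data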
LAP4-GFP pick2 = LAP4-GFP expression modulators in yeast, confirmation, cell-based, second cherry pick, flow cytometry | shares compounds with LAP4 TOR yeast | S. cerevisiae LAP4-GFP strain, 3 h | GFP response vs DMSO, % at 10 µM | actives 20% (n = 590) | AID 2621, 2010;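 active = GFP signal as percent of the solvent control above about 150%, meaning raised reporter expression, limit read from the data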;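 note: ratio of well median GFP fluorescence to plate DMSO mean so 100% = DMSO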
MEP2 cherry2 = modulators of MEP2-GFP levels in yeast, confirmation, S. cerevisiae, flow cytometry GFP, second cherry picks. actives 10% (n = 590). shares compounds with LAP4 TOR yeast. GFP response vs DMSO, % at 10 µM. S. cerevisiae MEP2-GFP strain, 3 h;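 active = GFP signal above 150% of the solvent control wells, that is a rise of more than half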;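 note: median channel GFP fluorescence of all gated yeast cells per well; ratio of median GFP to plate DMSO average so 100% = DMSO level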
RPL19A-GFP pick2 = RPL19A-GFP modulators in TOR pathway yeast, confirmation, cell-based, S. cerevisiae, flow cytometry, second cherry pick. shares compounds with LAP4 TOR yeast. S. cerevisiae RPL19A-GFP strain, 3 h; stronger effect = lower value; 100% means same as DMSO wells. GFP response vs DMSO, % at 10 µM. actives 3% (n = 590);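 active = under 65% GFP response relative to DMSO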;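 note: median GFP channel fluorescence per well over the all cells gate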
CIT2 GFP CP2 = modulators of CIT2-GFP expression in yeast, confirmation, flow cytometry, second cherry pick, single plex; shares compounds with LAP4 TOR yeast; S. cerevisiae CIT2-GFP strain, 3 h; DMSO control wells read 100%; GFP response vs DMSO, % at 10 µM; actives 8% (n = 590);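 active = GFP response vs DMSO above about 150%, limit read from the data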;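 note: median green fluorescence per well over all gated yeast cells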
AGP1-GFP pick2 = AGP1-GFP expression modulators, hit retest, confirmation, cell-based, flow cytometry, S. cerevisiae, cherry pick set 2. 590 tested, under 10 active. shares compounds with LAP4 TOR yeast. percent response vs DMSO, % at 10 µM. S. cerevisiae AGP1-GFP strain, 3 h;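 active = over 150 percent of DMSO response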;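 note: median GFP channel fluorescence over all cells without mother daughter split; sample median GFP divided by mean DMSO control so 100% equals DMSO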
s288c autofluor = compound autofluorescence in yeast s288c, dose response, artefact control for yeast TOR pathway GFP screen, s288c strain; S. cerevisiae s288c, 520 nm autofluorescence, flow cytometry, 3 h; stronger effect = higher value; zero means same as solvent-only cells; fluorescence change (kMESF span) at 33 µM; 610 tested, under 10 active; shares compounds with LAP4 TOR yeast;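 active = fluorescence span over the dose series, or activity score, above about 33, limit read from the data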
s288c autofl DR = autofluorescence of compounds in yeast s288c, dose response, artefact control for yeast TOR pathway GFP screen, primary hits, KU SAR, s288c parental. shares compounds with LAP4 TOR yeast. S. cerevisiae s288c parental, compound autofluorescence, flow cytometry, 3 h. fluorescence change (span) at 33 µM. 110 tested, under 10 active. AID 488829, 2010;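 active = fluorescence change span, or the activity score built from it, above 25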
TORC1 bypass gr = wild-type yeast growth inhibition sparing TORC1 bypass cells, mechanism study for yeast TOR pathway GFP screen, BY4741 wild type, TORC1 bypass strain | shares compounds with LAP4 TOR yeast | S. cerevisiae BY4741 spot growth rating, 48-72 h; stronger effect = lower value | growth rating (0-3) at 30 µM | 120 tested, under 10 active | AID 504456, 2011;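 active = growth rating at most 1 for wild type yeast while the TORC1 bypass strain still grows fully, rated 3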
The depositor's hits bear a star; nt = no result given.

SMILES	RPL19A-GFP yeast	CIT2 TOR yeast	MEP2 TOR yeast	Efflux pump mplx	AGP1-GFP MLPCN	LAP4 TOR yeast	LAP4-GFP pick2	MEP2 cherry2	RPL19A-GFP pick2	CIT2 GFP CP2	AGP1-GFP pick2	s288c autofluor	others
COc1ccc(/C=C(\NC(=O)c2ccc(C)cc2)C(=O)Nc2ccc(C(=O)O)cc2)cc1	103.6	98.9	104.0	0.0	94.2	93.7	nt	nt	nt	nt	nt	nt
CCC(=O)Oc1oc(-c2ccccc2)nc1C=Nc1ccc(C)cc1	101.4	90.3	95.6	0.0	102.0	103.0	nt	nt	nt	nt	nt	-0.5
Cc1c(C)n2c(SCC(=O)Nc3cccc4ccccc34)nnc2[nH]c1=O	103.3	102.5	104.8	-0.1	110.7	105.8	nt	nt	nt	nt	nt	nt
COC1=C(N)C(=O)c2nc(-c3nc(C(=O)O)c(C)c(-c4ccc(OC)c(OC)c4O)c3N)ccc2C1=O	59.9	71.1	132.1	0.2	67.4	218.4*	308.6*	251.5*	95.5	349.1*	98.1	nt
Cc1ccc(S(=O)(=O)Cn2nnnc2C(CC(C)C)N2CCC(C(N)=O)CC2)cc1 (configuration not stated)	107.2	104.6	99.0	-0.1	98.0	94.1	nt	nt	nt	nt	nt	nt
Cc1cc(C)cc(N(C(=O)c2csnn2)C(C(=O)NC2CCCCC2)c2ccccn2)c1 (configuration not stated)	96.1	100.8	93.9	0.0	99.8	95.4	nt	nt	nt	nt	nt	nt
O=C(C1CC1)N1CCc2cc(S(=O)(=O)NCCC3=CCCCC3)ccc21	95.4	nt	95.7	0.0	93.6	82.0	nt	nt	nt	nt	nt	nt
CC12CCC(=O)N1C(C(=O)N1CCN(c3ccc(C(F)(F)F)cc3[N+](=O)[O-])CC1)CS2 (configuration not stated)	95.4	93.6	99.1	0.3	94.5	97.0	nt	nt	nt	nt	nt	nt
CC(C)[C@H](NC(=O)c1ccco1)C(=O)OCC(=O)Nc1cccc(F)c1	98.2	107.4	119.8	0.1	99.0	100.7	nt	nt	nt	nt	nt	nt
CC1CN(C(=O)Cn2cc(S(=O)(=O)CC(=O)N3CCOCC3)c3ccccc32)CC(C)O1 (configuration not stated)	104.8	163.4*	114.4	0.1	116.6	98.3	102.9	99.8	101.9	101.8	100.3	nt
Cc1nn(-c2ccccc2[N+](=O)[O-])c(=O)c2ccccc12	59.7	76.2	107.4	0.1	22.1	109.0	97.1	93.2	99.0	105.2	98.8	nt
O=c1oc(/C=C/c2ccc([N+](=O)[O-])s2)nc2ccccc12	116.2	161.3*	184.9*	0.4	102.6	153.9*	nt	nt	nt	nt	nt	12.6
Cc1cccn2c(=O)c3cc(C#N)c(=N)n(CCCN4CCOCC4)c3nc12	62.5	78.1	115.0	-0.1	73.8	78.2	99.2	103.1	99.1	97.3	98.5	nt
Cc1ccc(OCc2cc(C(=O)N3CCN(c4ccccc4)CC3)no2)cc1C	98.0	99.6	99.1	-0.1	97.2	99.2	nt	nt	nt	nt	nt	nt
COc1cc(C2c3c(oc4ccccc4c3=O)C(=O)N2CCN2CCOCC2)cc(OC)c1OC (configuration not stated)	99.0	99.8	104.7	0.0	101.1	103.2	nt	nt	nt	nt	nt	nt
CCc1ccc(OCC(=O)NNC(=S)NC(=O)C2CC2)c(Br)c1	106.0	88.3	116.2	-0.1	93.5	166.2*	nt	nt	nt	nt	nt	0.71	s288c autofl DR=0.73;TORC1 bypass gr=3
O=Nc1c(-c2cccc([N+](=O)[O-])c2)nc2ncccn12	63.2	60.7	91.4	0.8	65.2	137.8	139.3	148.5	67.2	107.1	81.8	nt
CCC(Sc1nc2ccncc2[nH]1)C(=O)Nc1ccc(C)c(Cl)c1 (configuration not stated)	102.3	100.0	107.3	0.8	98.2	97.9	nt	nt	nt	nt	nt	nt
CCn1c(CNC(=O)c2ccccc2Br)nnc1SCC(=O)Nc1nncs1	103.7	103.3	106.5	0.3	105.2	103.7	nt	nt	nt	nt	nt	nt
CCOC(=O)C(=CNc1cc(Cl)c(-c2ccco2)c(Cl)c1)C(=O)OCC	99.8	93.4	97.8	0.1	101.8	113.5	nt	nt	nt	nt	nt	nt
CCc1nnc(NC(=O)c2ccc(COc3cccc(C)c3)o2)s1	99.9	96.0	102.8	0.0	94.0	94.2	nt	nt	nt	nt	nt	nt
COc1cccc(-c2ncc3ccccc3c2COC(=O)c2cccc(Br)c2)c1	95.2	81.4	103.3	1.3	101.3	159.0*	131.7	98.2	90.6	105.2	96.2	nt
C=CCN=C1S/C(=C/c2cccc([N+](=O)[O-])c2)C(=O)N1CC=C	96.7	90.1	89.9	0.1	97.0	109.8	nt	nt	nt	nt	nt	nt
CCOc1cc(N2CCOCC2)c(OCC)cc1NC(=O)c1[nH]c(C)c(C(C)=O)c1C	97.1	95.7	102.2	0.4	108.2	108.7	nt	nt	nt	nt	nt	nt
